Source: PubChem BioAssay (National Center for Advancing Translational Sciences (NCATS))
In the library only some 7.1% were active in any assay of this set; here they are far more common.
S2 tox: reduces viability in counter-screen for ATXN expression inhibitors. S2 cells (HEK-293 line with an ATXN2-luciferase reporter) viability, CellTiter-Fluor protease fluorescence, 24 h. Potency, µM (highest dose often 56.7 µM), hits mostly cytotoxic. 400,000 tested, 0.49% active. AID 651635; further: potency means the concentration at half of the fitted maximal effect; nearly all actives have a fitted effect of over 40% in size
ATXN2 expr inh: reduces ATXN2 reporter expression in HEK-293 cells; AID 1745845; 360,000 tested, 0.72% active; HEK-293 ATXN2-luciferase reporter, luminescence, 24 h; Potency, µM (top dose mostly 57 µM), inactives show at the highest dose activity change, negative = inhibition, usual class: inhibitors; further: potency means the concentration at half of the fitted maximal effect; on the % scale 0 is the no-effect control and ±100 the full control effect; nearly all actives have a fitted effect of over 55% in size
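ATXN2-luciferase reporter cells (luciferase flanked by upstream and downstream ATXN2 gene portions) were treated 24 h at 37 °C with compounds at up to 57 uM. SteadyGlo luminescence gave expression; GF-AFC fluorescence gave viability.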
PINK1 expr mod: changes PINK1 expression; PINK1 immunofluorescence, high-content cytometry, 24 h; Potency, µM (series often up to 76.6 µM), inactives show top-dose activation (PINK1 increase), usual class: activators; 410,000 tested, 0.2% active; AID 624263; active means well fitted activation curve with a large enough effect; inconclusive means small, poorly fitted or top-dose-only effect; cell line not stated here; further: potency means the concentration at half of the fitted maximal effect; % of control where 0% means no effect; nearly all actives have a fitted effect of over 65% in size
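A stable cell line was treated with compounds at 5 concentrations for 24 hours, with CCCP as control. PINK1 levels and mitochondrial localization were measured by immunofluorescence with mitochondrial, cell and nuclear markers after fixation, read by laser-scanning cytometry.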
SW480 rereplic: induces DNA re-replication in SW480 colon adenocarcinoma cells. SW480 DNA re-replication, Hoechst DNA content imaging, 48 h. Potency, µM (series often up to 46.1 µM), inactives show at the top dose re-replication activation, hits mostly activators. 340,000 tested, 1.8% active; further: potency means the concentration at half of the fitted maximal effect; % of control where 0% means no effect; nearly all actives have a fitted effect of over 55% in size
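Per well, 250 cells were exposed to pinned compound for 48 hr. Nuclear DNA was visualised with Hoechst (40 min, 37 C) and total object intensity recorded by fluorescence scanning.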
IL1B secr inh: inflammasome signaling inhibition, IL-1 beta readout; THP-1 LPS/ATP IL-1B secretion, AlphaLISA, 16 h; active compounds read low; activity change, % at 57.5 µM; 360,000 tested, 4.7% active; AID 743279; in the data active means activity change below about -50%; inconclusive means mostly about -30% to -49%; further: on the % scale 0 is the no-effect control and ±100 the full control effect
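THP-1 cells pretreated 1 hr with compounds (up to 57.5 uM final), then stimulated with LPS (250 ng/mL final) plus ATP (1.25 mM final); secreted IL-1B measured by AlphaLISA after 16 hr, decreased signal indicating inhibition.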
MCF10A rereplic: induces DNA re-replication in MCF 10a normal breast cells. Potency, µM (doses to about 46.1 µM), without a hit: at the top dose activity, positive = re-replication, hits mostly activators. MCF 10A DNA re-replication, Hoechst nuclear intensity, 48 h. AID 624296. 350,000 tested, 2.9% active; further: potency means the concentration at half of the fitted maximal effect; % of control where 0% means no effect; nearly all actives have a fitted effect of over 50% in size
* hit, by the source's call; i = inactive; ? = inconclusive; · = no result shown; [ ] = dose if it differs, or a comment. Unless noted, the call rests on the fitted dose curve; in most records, active means well fitted curve in the direction sought with a large enough effect; inconclusive means small, poorly fitted or top-dose-only effect, or another doubt; inactive means no such curve, though single readings can be large; an effect the other way counts as inactive or inconclusive.

SMILES	S2 tox	ATXN2 expr inh	PINK1 expr mod	SW480 rereplic	IL1B secr inh	MCF10A rereplic
COc1cc([N+](=O)[O-])cc(/C=N/NC(=O)C(C)Nc2cccc(C)c2)c1O (configuration not stated)	i	-19%	-2%	·	0	?
COc1ccc(N(C(=O)CCl)C(C(=O)NCCc2ccccc2)c2cccs2)cc1Cl (configuration not stated)	1.4µM*	1.8µM*	-2%	?	-103*	6.5µM*
CN(C)CC/C=C1\c2ccccc2COc2ccc(CC(=O)O)cc21	·	·	·	1%	·	-1%
CC(C)Cc1nc2oc3c(NCCCN4CCOCC4)ncnc3c2c2c1CCC2	i	-2%	1%[38.3 µM]	?	-59*	28%
COc1ccc(-c2nn(-c3ccccc3)cc2/C=N/N2C(=O)CSC2=S)cc1	·	?	?	?	-106*	?
Cc1nc2nc(SCC(=O)NCCc3ccc(Cl)cc3)nn2c(C)c1Cc1ccccc1	i	-21%	2%	·	·	·
CC(C)(C)Cc1c(-c2ccc(Br)cc2)nc2ccc(Cl)cn12	?	?	?	·	61	·
CCCCn1c(N)c(N(CCC(C)C)C(=O)COC(=O)c2ccc([N+](=O)[O-])s2)c(=O)[nH]c1=O	i	-17%	?	?	-74*	6%
O=C(Nc1ccc2c(c1)OCCO2)C(=O)c1c[nH]c2ccccc12	?	-41%	4%	4.6µM*	?	9.2µM*
CN(C)CCC(=O)C(Cc1ccccc1)c1ccccc1 (configuration not stated)	i	-6%	1%	?	-99*	4.1µM*
COc1ccc(OCc2cc(C(=O)NC(C)Cc3ccccn3)no2)c(Cl)c1 (configuration not stated)	i	4%	-1%	-6%	-6	1%
CN(Cc1ccccc1)S(=O)(=O)c1ccc(NC(=S)NC(=O)C2CCCCC2)cc1	i	-35%	1%	?	37	23µM*
C(=C\c1ccco1)/c1ccc2ccccc2n1	i	-31%	5%	-24%	-22	18µM*
COc1ccc(-c2cc(C(=O)NCC(c3ccccc3)N(C)C)c3ccccc3n2)cc1OC (configuration not stated)	?	1%	-2%	18µM*	?	18µM*
COc1ccc(N2CCN(S(=O)(=O)c3cc(-c4cc(C)no4)ccc3C(C)C)CC2)cc1	i	·	3%	-2%	-1	13%
Cn1ncc2c(O/N=C(\N)c3ccc(C(C)(C)C)cc3)ncnc21	·	?	-1%	9.2µM*	-101*	18µM*
CN=C1S/C(=C\c2ccc(N3CCCC3)c(F)c2)C(=O)N1C	i	45%	11%	13µM*	-28	23µM*
CCCCNc1c(-c2ccc(SC(C)CC)cc2)nc2ccccn12 (configuration not stated)	?	?	-2%	?	0	?
CN1/C(=C\C(=O)C[n+]2ccc3ccccc3c2)C(C)(C)c2ccccc21	?	0%	45µM*	?	-53*	?
O=C(NCCc1ccc(F)cc1)C(=O)NCC(c1cccs1)S(=O)(=O)c1ccc(F)cc1 (configuration not stated)	?	?	-1%	·	·	·
Cc1ccnc(NC(=O)c2ccc([N+](=O)[O-])o2)c1	i	46%	-1%	5.8µM*	·	4.1µM*
COc1ccc(OC)c(CNC(=O)c2cc(S(=O)(=O)N3CCC(C)CC3)cn2C)c1	i	-13%	1%	·	·	·
CCOC(=O)C1(CCOC)CCN(Cc2nc(-c3cccs3)oc2C)CC1	i	-13%	-1%	?	18	-2%
CCCCn1nnnc1C(c1cc2ccccc2o1)N1CCN(c2cc(C)nc3ccccc23)CC1 (configuration not stated)	4.5µM*	?	12%	·	-24	·
C/C(CC(=O)Nc1cccc(Cl)c1Cl)=N\NC(=O)c1ccccc1Br	i	-20%	-2%	-10%	-13	12%
SMILES	S2 tox	ATXN2 expr inh	PINK1 expr mod	SW480 rereplic	IL1B secr inh	MCF10A rereplic
O=Cc1ccc(-c2cccc(C(=O)O)c2)o1	i	23%	1%	-3%	16	-3%
COCCN(C(=O)c1snc(C(N)=O)c1N)C(C(=O)NC1CCCCC1)c1ccc(F)cc1 (configuration not stated)	i	8%	6%	?	0	16µM*
O=C(OCC(O)C(O)C(O)COC(=O)c1ccccc1)c1ccccc1 (configuration not stated)	i	2%	-1%	-22%	0	1%
O=C(/C=C1\NC2(CCCC2)Cc2ccccc21)N1CCOCC1	i	-11%	-1%	3%	-15	?
CC(C)C[C@H](N)c1nnc(S(=O)(=O)Cc2ccc(F)cc2)o1	·	?	-1%	?	-117*	?
COc1ccc(C)cc1-n1nnc(C(=O)Nc2cccc(SC)c2)c1C	?	-17%	0%	·	·	·
Cc1c(CC(=O)O)c(=O)oc2c(C)c3occ(-c4ccc(Br)cc4)c3cc12	?	1%	-1%	-9%	1	?
Cc1ccccc1C(=O)Nc1ccc(C(=O)N/N=C/c2ccncc2)cc1	i	?	-1%	0%	12	1%
Cc1ccc(C(=O)OCn2ncc(Cl)c(Cl)c2=O)cc1	·	?	-2%	?	-99*	3.7µM*
COc1cccc(-c2cc3nc(-c4ccccc4)cc(N4CCCC(O)C4)n3n2)c1 (configuration not stated)	i	·	1%	15µM*	?	18µM*
CCCn1c(=O)c(C(=O)NCCc2ccc(OC)c(OC)c2)c(O)c2ccccc21	i	-27%	3%	-4%	14	1µM*
COc1nc(C#N)nc(N2CCCCC2)n1	·	·	0%	·	·	·
N#Cc1ccc(-c2cccs2)nc1SCc1ccc(Cl)cc1Cl	?	12%	5%	·	·	·
CNc1nc(-c2cccs2)cc(C(F)(F)F)c1C#N	·	·	3%	5.8µM*	4	18µM*
COc1cc(/C=C/c2c([N+](=O)[O-])c(=O)n(C)c(=O)n2C)cc(OC)c1OC	i	-16%	1%[38.3 µM]	0%	-5	3%
COc1ccc(F)c(CN2CCCC(CO)(Cc3cccc(Cl)c3)C2)c1 (configuration not stated)	?	·	14%	6%	-7	16%
COc1cc(C(=S)N2CCCCC2)ccc1OCC(=O)Nc1ccccc1Cl	i	-32%	-4%	?	-70*	?
C=CCN=C(NC#N)SCC(=O)c1cccc(OC)c1	i	-15%	3%[38.3 µM]	?	-57*	?
